Test results taken from PubChem BioAssay (EPA / NIEHS).
Results filed as inconclusive are left out. The source made the active and inactive calls. The calls were made as follows, unless noted: active = hit-call score of the fitted dose curve at least 0.9, where 1 is the maximum; inactive = score below 0.9.

Assays:
[1] = read-out: Monocyte Chemoattractant Protein-1 (MCP1), CCL2 (gene 6347); assay: BSK_LPS_MCP1: BioMAP Diversity Plus: LPS Assay for Monocyte Chemoattractant Protein-1 (MCP1) Biomarker Activity (AID 2283081); conditions: primary human HUVEC with PBMC; actives raise or lower the signal
Procedure, shortened: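 Secreted MCP-1 read by ELISA at 24 h post-dosing in an LPS-activated co-culture of endothelial cells with peripheral blood mononuclear cells. Fits run in both directions, DMSO as baseline; parallel SRB staining tracks overt cytotoxicity.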

[2] = BSK_LPS_PGE2: BioMAP Diversity Plus: LPS Assay for Prostaglandin E2 (PGE2) Biomarker Activity (AID 2283082); conditions: primary human HUVEC with PBMC; actives raise or lower the signal
Procedure, shortened: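 Primary human endothelial cells and blood mononuclear cells, co-cultured with LPS, receive test chemical; PGE2 ELISA follows at 24 h, with SRB-stained parallel cultures flagging cytotoxicity.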

[3] = read-out: Macrophage colony-stimulating factor (MCSF), CSF1 (gene 1435); assay: BSK_LPS_MCSF: BioMAP Diversity Plus: LPS Assay for Macrophage colony-stimulating factor (MCSF) Biomarker Activity (AID 2283083); conditions: primary human HUVEC with PBMC; actives raise or lower the signal
Procedure, shortened: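 Bidirectional fitting against DMSO was applied to M-CSF levels read by ELISA at 24 h post-dose. The system pairs human umbilical vein endothelium with peripheral blood mononuclear cells; parallel SRB staining tracked cytotoxicity.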

[4] = read-out: Tissue Factor, F3 (gene 2152); assay: BSK_LPS_TissueFactor: BioMAP Diversity Plus: LPS Assay for Tissue Factor Biomarker Activity (AID 2283084); conditions: primary human HUVEC with PBMC; actives raise or lower the signal
Procedure, shortened: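 Compound was added to an endothelial cell/PBMC co-culture, and after 24 h tissue factor (CD142) was read by ELISA. Gain or loss of signal was fitted against a DMSO baseline, and parallel SRB staining (560 nm) tracked overt cytotoxicity.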

[5] = read-out: Tumor necrosis factor (Homo sapiens) (UniProt P01375); assay: BSK_LPS_TNFa: BioMAP Diversity Plus: LPS Assay for Tumour Necrosis Factor alpha (TNFa) Biomarker Activity (AID 2283085); conditions: primary human HUVEC with PBMC; actives raise or lower the signal;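 as to AC50: TNFa protein level quantified by ELISA in the co-culture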
Procedure, shortened: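 ELISA-based TNFa endpoint in a human endothelial–PBMC co-culture sampled 24 h post-exposure. Curves were fitted in both directions using DMSO as baseline of activity.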

[6] = read-out: Vascular cell adhesion molecule 1 (VCAM1), VCAM1 (gene 7412); assay: BSK_LPS_VCAM1: BioMAP Diversity Plus: LPS Assay for Vascular cell adhesion molecule 1 (VCAM1) Biomarker Activity (AID 2283086); conditions: primary human HUVEC with PBMC; actives raise or lower the signal
Procedure, shortened: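 Measured by ELISA: VCAM-1 in LPS-activated HUVEC/PBMC co-cultures 24 h after treatment. Values reflect bidirectional fitting with DMSO as baseline.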

CD38, CD38 (gene 952) = assay: BSK_SAg_CD38: BioMAP Diversity Plus: SAg Assay for CD38 Biomarker Activity (AID 2283087); conditions: primary human HUVEC with PBMC; actives raise or lower the signal
Procedure, shortened: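 Measures CD38 on a human endothelial/PBMC co-culture driven by SEB and TSST-1, 24 h after compound exposure, using ELISA with fluorescence detection; DMSO defines baseline for bidirectional curve fitting.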

CD40, CD40 (gene 958) = assay: BSK_SAg_CD40: BioMAP Diversity Plus: SAg Assay for CD40 Biomarker Activity (AID 2283088); conditions: primary human HUVEC with PBMC; actives raise or lower the signal
Procedure, shortened: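 CD40 is measured by fluorescence ELISA in an endothelial/PBMC primary human co-culture at 24 h post-dose. Fitting is bidirectional, DMSO baseline. Parallel SRB staining (560 nm) flags cytotoxicity.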

CD69, CD69 (gene 969) = assay: BSK_SAg_CD69: BioMAP Diversity Plus: SAg Assay for CD69 Biomarker Activity (AID 2283089); conditions: primary human HUVEC with PBMC; actives raise or lower the signal;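 as to AC50: cell surface CD69 protein quantified by ELISA with fluorescence detection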
Procedure, shortened: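 HUVEC co-cultured with PBMC were dosed with chemical, and CD69 was measured by ELISA with fluorescence read-out 24 h later. Bidirectional curve fitting used DMSO as negative control and activity baseline.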

[7] = read-out: Monocyte Chemoattractant Protein-1 (MCP1), CCL2 (gene 6347); assay: BSK_SAg_MCP1: BioMAP Diversity Plus: SAg Assay for Monocyte Chemoattractant Protein-1 (MCP1) Biomarker Activity (AID 2283090); conditions: primary human HUVEC with PBMC; actives raise or lower the signal
Procedure, shortened: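 Values derive from bidirectional fitting of ELISA-measured MCP1 against DMSO controls. Readings were taken 24 h after dosing human vascular endothelial cells co-cultured with peripheral blood mononuclear cells under superantigen stimulation.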

[8] = read-out: E-selectin (Homo sapiens) (UniProt P16581); assay: BSK_SAg_Eselectin: BioMAP Diversity Plus: SAg Assay for Eselectin Biomarker Activity (AID 2283091); conditions: primary human HUVEC with PBMC; actives raise or lower the signal
Procedure, shortened: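 Cell-surface E-selectin is read by ELISA at 24 h in the SAg co-culture of HUVEC and PBMC. Curves are fitted in both directions relative to DMSO. Parallel SRB total-protein staining tracks overt toxicity.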

[9] = read-out: Monokine induced gamma interferon (MIG), CXCL9 (gene 4283); assay: BSK_SAg_MIG: BioMAP Diversity Plus: SAg Assay for Monokine induced gamma interferon (MIG) Biomarker Activity (AID 2283092); conditions: primary human HUVEC with PBMC; actives raise or lower the signal
Procedure, shortened: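 HUVEC plus human PBMC co-culture, chemicals dosed and MIG (CXCL9) quantified by ELISA at 24 h. Bidirectional curve fitting against DMSO as negative control and baseline, so both gain and loss of signal count as activity.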

[10] = BSK_SAg_PBMCCytotoxicity: PBMC Cytotoxicity Assessment in the BioMAP Diversity Plus: SAg Assay (AID 2283093); conditions: primary human HUVEC with PBMC;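 also: fitted both ways against DMSO so a hit may be loss or gain of signal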;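 as to AC50: PBMC superantigen activated with SEB plus TSST-1 one hour after compound addition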
Procedure, shortened: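 PBMC viability by Alamar Blue reduction, fluorescence read at 546/580 nm after 6 h dye exposure. Cells were dosed 1 h before SEB plus TSST-1 activation (20 ng/mL final each), then held 90 h; endothelial/PBMC human co-culture.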

[11] = read-out: Interleukin-8 (IL8), CXCL8 (gene 3576); assay: BSK_SAg_IL8: BioMAP Diversity Plus: SAg Assay for Interleukin-8 (IL8) Biomarker Activity (AID 2283094); conditions: primary human HUVEC with PBMC; actives raise or lower the signal
Procedure, shortened: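 Primary human endothelial cells with PBMC, exposed 24 h; IL-8 determined by ELISA, analysed bidirectionally relative to DMSO.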

[12] = BSK_SAg_Proliferation: Cell Proliferation Assessment in the BioMAP Diversity Plus: SAg Assay (AID 2283095); conditions: primary human HUVEC with PBMC;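 also: relative cell number as total protein by SRB absorbance in sub-confluent culture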
Procedure, shortened: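 A human primary co-culture of umbilical vein endothelium and blood mononuclear cells receives compound; relative cell number is quantified at 96 h by SRB staining and 560 nm absorbance, with DMSO-referenced bidirectional curve fitting.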

[13] = BSK_SAg_SRB: Viability Assessment in the BioMAP Diversity Plus: SAg Assay (AID 2283096); conditions: primary human HUVEC with PBMC;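 also: cells read one day after compound addition; hits may be either gain or loss of signal compared with DMSO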
Procedure, shortened: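 Compounds were added to a human vascular co-culture of umbilical vein endothelium and PBMC. After 24 h, parallel cultures were fixed with 10% TCA, stained with 0.1% sulforhodamine B and read at 560 nm. Gain or loss of signal was fitted relative to DMSO.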

[14] = target: human CYP2A6, CYP2A6 (gene 1548) (UniProt P11509); assay: NVS_ADME_hCYP2A6: NovaScreen (NVS) CYP450-related Enzyme Activity (ADME) Assay for human CYP2A6 (AID 2283099; active = hit-call score of the fitted dose curve at least 0.9, where 1 is the maximum)
Procedure, shortened: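 Compounds screened at 10 uM (duplicate) and, if active, titrated to a 20 uM top concentration against insect-cell-expressed CYP2A6. Loss of fluorescent product signal after 0.5 h, relative to acetonitrile baseline, indicates inhibition.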

[15] = target: human CYP1A1, CYP1A1 (gene 1543) (UniProt P04798); assay: NVS_ADME_hCYP1A1: NovaScreen (NVS) CYP450-related Enzyme Activity (ADME) Assay for human CYP1A1 (AID 2283100; active = hit-call score of the fitted dose curve at least 0.9, where 1 is the maximum)
Procedure, shortened: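 Chemicals were first tested in duplicate at 10 uM, and those passing a 30% inhibition threshold were rerun as concentration series topping at 20 uM. Fluorescence read-out of recombinant enzyme turnover after 1 h, relative to acetonitrile.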

[16] = target: human CYP2B6, CYP2B6 (gene 1555) (UniProt P20813); assay: NVS_ADME_hCYP2B6: NovaScreen (NVS) CYP450-related Enzyme Activity (ADME) Assay for human CYP2B6 (AID 2283101; active = hit-call score of the fitted dose curve at least 0.9, where 1 is the maximum)
Procedure, shortened: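 Recombinant human CYP2B6 with fluorogenic substrate, read by fluorescence intensity 1 h after dosing. Primary screen in duplicate at 10 uM, actives followed in concentration series; signal loss relative to acetonitrile control.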

Chain of E-selectin (Homo sapiens) (P16581 whole entry, looked up): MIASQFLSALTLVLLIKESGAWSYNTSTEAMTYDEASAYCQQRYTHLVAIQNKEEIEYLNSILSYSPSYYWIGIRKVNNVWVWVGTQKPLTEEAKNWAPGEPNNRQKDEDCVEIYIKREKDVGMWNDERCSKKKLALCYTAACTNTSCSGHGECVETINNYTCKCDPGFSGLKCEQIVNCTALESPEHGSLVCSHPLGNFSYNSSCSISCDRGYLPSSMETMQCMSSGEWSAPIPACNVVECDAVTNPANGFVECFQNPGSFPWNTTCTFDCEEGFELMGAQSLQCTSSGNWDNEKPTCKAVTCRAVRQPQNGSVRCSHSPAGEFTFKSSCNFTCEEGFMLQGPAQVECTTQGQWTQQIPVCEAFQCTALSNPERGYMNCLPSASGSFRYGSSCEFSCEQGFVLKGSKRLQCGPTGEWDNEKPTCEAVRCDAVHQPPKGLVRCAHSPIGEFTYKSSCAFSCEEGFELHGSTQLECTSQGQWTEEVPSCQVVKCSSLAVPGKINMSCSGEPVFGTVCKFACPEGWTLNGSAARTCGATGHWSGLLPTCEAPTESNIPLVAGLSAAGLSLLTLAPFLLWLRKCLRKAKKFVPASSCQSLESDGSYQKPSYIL
Chain of Tumor necrosis factor (Homo sapiens) (P01375 whole entry, looked up): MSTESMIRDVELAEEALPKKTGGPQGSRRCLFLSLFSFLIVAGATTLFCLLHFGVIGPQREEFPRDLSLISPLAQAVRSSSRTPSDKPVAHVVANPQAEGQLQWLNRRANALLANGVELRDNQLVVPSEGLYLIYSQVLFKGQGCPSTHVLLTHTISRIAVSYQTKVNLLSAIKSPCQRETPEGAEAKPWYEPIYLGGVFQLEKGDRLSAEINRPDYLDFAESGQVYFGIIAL
Chain of human CYP1A1, CYP1A1 (gene 1543) (P04798 whole entry, looked up): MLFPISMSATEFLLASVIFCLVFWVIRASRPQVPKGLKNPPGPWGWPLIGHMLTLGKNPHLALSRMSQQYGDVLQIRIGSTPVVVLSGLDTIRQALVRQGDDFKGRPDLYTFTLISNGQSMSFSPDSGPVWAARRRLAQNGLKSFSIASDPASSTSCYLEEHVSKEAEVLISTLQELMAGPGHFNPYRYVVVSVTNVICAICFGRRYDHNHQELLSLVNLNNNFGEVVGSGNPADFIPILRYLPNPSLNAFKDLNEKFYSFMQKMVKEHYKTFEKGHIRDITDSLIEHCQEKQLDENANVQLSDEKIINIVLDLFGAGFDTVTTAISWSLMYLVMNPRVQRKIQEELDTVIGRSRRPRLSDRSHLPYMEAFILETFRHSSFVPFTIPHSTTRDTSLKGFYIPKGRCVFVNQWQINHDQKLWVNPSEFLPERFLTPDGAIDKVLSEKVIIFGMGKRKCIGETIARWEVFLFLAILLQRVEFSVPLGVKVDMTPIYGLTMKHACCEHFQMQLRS
Chain of human CYP2A6, CYP2A6 (gene 1548) (P11509 whole entry, looked up): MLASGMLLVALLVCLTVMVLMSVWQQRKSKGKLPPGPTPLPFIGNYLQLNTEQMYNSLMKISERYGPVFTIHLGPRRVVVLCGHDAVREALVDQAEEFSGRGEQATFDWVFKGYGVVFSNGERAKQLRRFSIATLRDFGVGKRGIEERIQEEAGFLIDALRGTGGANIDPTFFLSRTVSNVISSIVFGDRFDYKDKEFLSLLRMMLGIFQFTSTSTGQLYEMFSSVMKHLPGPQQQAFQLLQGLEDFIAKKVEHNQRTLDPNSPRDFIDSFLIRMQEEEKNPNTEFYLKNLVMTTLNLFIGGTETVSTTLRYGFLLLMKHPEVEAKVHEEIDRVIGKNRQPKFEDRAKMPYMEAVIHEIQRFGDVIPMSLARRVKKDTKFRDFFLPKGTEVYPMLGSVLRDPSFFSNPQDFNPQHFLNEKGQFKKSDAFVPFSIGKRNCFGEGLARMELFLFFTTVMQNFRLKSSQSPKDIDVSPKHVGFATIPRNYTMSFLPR
Chain of human CYP2B6, CYP2B6 (gene 1555) (P20813 whole entry, looked up): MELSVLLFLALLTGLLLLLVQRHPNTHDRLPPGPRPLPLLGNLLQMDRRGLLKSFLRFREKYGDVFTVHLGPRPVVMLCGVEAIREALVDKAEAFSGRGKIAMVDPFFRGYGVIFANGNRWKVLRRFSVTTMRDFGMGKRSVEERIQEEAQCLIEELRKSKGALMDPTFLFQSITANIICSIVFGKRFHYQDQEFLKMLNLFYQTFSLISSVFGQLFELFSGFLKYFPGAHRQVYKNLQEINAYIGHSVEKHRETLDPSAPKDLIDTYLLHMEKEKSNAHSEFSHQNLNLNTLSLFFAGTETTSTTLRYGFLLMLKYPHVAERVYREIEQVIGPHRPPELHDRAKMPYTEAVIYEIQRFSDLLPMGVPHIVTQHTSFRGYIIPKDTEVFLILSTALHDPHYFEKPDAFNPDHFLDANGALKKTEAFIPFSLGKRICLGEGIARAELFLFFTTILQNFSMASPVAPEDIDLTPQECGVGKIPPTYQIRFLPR

FC(F)C(F)(F)COCC1CO1 (configuration not stated)
outcome [1]: inactive
outcome [2]: inactive
outcome [3]: inactive
outcome [4]: inactive
outcome [5]: inactive
outcome [6]: inactive
outcome (CD38, CD38 (gene 952)): inactive
outcome (CD40, CD40 (gene 958)): inactive
outcome (CD69, CD69 (gene 969)): inactive
outcome [7]: inactive
outcome [8]: inactive
outcome [9]: inactive
outcome [10]: inactive
outcome [11]: inactive
outcome [12]: inactive
outcome [13]: inactive

CCCCCOC(C)=O
outcome [1]: inactive
outcome [2]: inactive
outcome [4]: inactive
AC50 [5]: 10.1 µM (active)
outcome [6]: inactive
outcome (CD38, CD38 (gene 952)): inactive
outcome (CD40, CD40 (gene 958)): inactive
outcome (CD69, CD69 (gene 969)): inactive
outcome [7]: inactive
outcome [8]: inactive
outcome [9]: inactive
AC50 [10]: 30.3 µM (active)
outcome [11]: inactive
outcome [13]: inactive

O=C1CN(N=Cc2ccc([N+](=O)[O-])o2)C(=O)N1
outcome [1]: inactive
outcome [2]: inactive
outcome [3]: inactive
outcome [4]: inactive
outcome [5]: inactive
AC50 [6]: 20 µM (active)
outcome (CD38, CD38 (gene 952)): inactive
outcome (CD40, CD40 (gene 958)): inactive
outcome (CD69, CD69 (gene 969)): inactive
outcome [7]: inactive
AC50 [8]: 9.33 µM (active)
outcome [9]: inactive
outcome [10]: inactive
outcome [11]: inactive
AC50 [12]: 9.07 µM (active)
outcome [13]: inactive

O=C(O)c1cccc(C(=O)O)c1
outcome [1]: inactive
outcome [2]: inactive
outcome [3]: inactive
outcome [4]: inactive
outcome [5]: inactive
outcome [6]: inactive
outcome (CD38, CD38 (gene 952)): inactive
outcome (CD40, CD40 (gene 958)): inactive
outcome (CD69, CD69 (gene 969)): inactive
outcome [7]: inactive
outcome [8]: inactive
outcome [9]: inactive
outcome [10]: inactive
outcome [13]: inactive

CC1(C)C(=O)N(Cl)C(=O)N1Cl
outcome [1]: inactive
outcome [2]: inactive
outcome [3]: inactive
outcome [4]: inactive
outcome [5]: inactive
outcome [6]: inactive
outcome (CD38, CD38 (gene 952)): inactive
outcome (CD40, CD40 (gene 958)): inactive
outcome (CD69, CD69 (gene 969)): inactive
outcome [7]: inactive
outcome [8]: inactive
outcome [9]: inactive
outcome [10]: inactive
outcome [13]: inactive

NNC(=O)c1ccncc1
outcome [1]: inactive
outcome [2]: inactive
outcome [3]: inactive
outcome [4]: inactive
outcome [5]: inactive
outcome [6]: inactive
outcome (CD40, CD40 (gene 958)): inactive
outcome (CD69, CD69 (gene 969)): inactive
outcome [7]: inactive
outcome [8]: inactive
outcome [9]: inactive
AC50 [10]: 5.14 µM (active)
outcome [12]: inactive
outcome [13]: inactive

CCOC(N)=O
outcome [1]: inactive
outcome [2]: inactive
outcome [3]: inactive
outcome [4]: inactive
outcome [5]: inactive
outcome [6]: inactive
outcome (CD40, CD40 (gene 958)): inactive
outcome (CD69, CD69 (gene 969)): inactive
outcome [7]: inactive
outcome [8]: inactive
outcome [9]: inactive
outcome [10]: inactive
outcome [13]: inactive

c1ccc(C(O[C@@H]2CCCN(CCc3ccc4c(c3)OCO4)C2)c2ccccc2)cc1
outcome [1]: inactive
outcome [2]: inactive
outcome [4]: inactive
outcome [5]: inactive
outcome [6]: inactive
AC50 (CD38, CD38 (gene 952)): 30.6 µM (active)
AC50 (CD40, CD40 (gene 958)): 30.4 µM (active)
AC50 (CD69, CD69 (gene 969)): 30.3 µM (active)
AC50 [7]: 26.5 µM (active)
AC50 [8]: 27.6 µM (active)
AC50 [9]: 30.9 µM (active)
AC50 [10]: 28.4 µM (active)
AC50 [12]: 16.3 µM (active)
AC50 [13]: 24.3 µM (active)
outcome [14]: inactive
AC50 [15]: 4.89 µM (active)
AC50 [16]: 4.4 µM (active)

Nc1ccn([C@@H]2O[C@H](CO)[C@@H](O)[C@@H]2O)c(=O)n1
outcome [1]: inactive
outcome [2]: inactive
outcome [3]: inactive
outcome [4]: inactive
outcome [5]: inactive
outcome [6]: inactive
outcome (CD38, CD38 (gene 952)): inactive
outcome (CD40, CD40 (gene 958)): inactive
outcome (CD69, CD69 (gene 969)): inactive
outcome [7]: inactive
AC50 [8]: 8.71 µM (active)
outcome [9]: inactive
AC50 [10]: 12 µM (active)
AC50 [13]: 20 µM (active)
